In PubChem BioAssay:
Active and inactive are the calls of the source.

Columns and labels:
Albumin (Bos taurus) = Albumin (Bos taurus) (UniProt P02769); test: bovine serum albumin binders on microarray, profiling panel, artefact control for SMM control protein annotation, biochemical, small-molecule microarray, Alexa647 label, 635/667 nm fluorescence (AID 1118); conditions: BSA-A647 binding, fluorescence 635 nm, higher = more signal;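 also: score merges 667 nm emission intensity and signal-to-noise per printed compound spot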
Sequence of Albumin (Bos taurus) (P02769 whole entry, looked up): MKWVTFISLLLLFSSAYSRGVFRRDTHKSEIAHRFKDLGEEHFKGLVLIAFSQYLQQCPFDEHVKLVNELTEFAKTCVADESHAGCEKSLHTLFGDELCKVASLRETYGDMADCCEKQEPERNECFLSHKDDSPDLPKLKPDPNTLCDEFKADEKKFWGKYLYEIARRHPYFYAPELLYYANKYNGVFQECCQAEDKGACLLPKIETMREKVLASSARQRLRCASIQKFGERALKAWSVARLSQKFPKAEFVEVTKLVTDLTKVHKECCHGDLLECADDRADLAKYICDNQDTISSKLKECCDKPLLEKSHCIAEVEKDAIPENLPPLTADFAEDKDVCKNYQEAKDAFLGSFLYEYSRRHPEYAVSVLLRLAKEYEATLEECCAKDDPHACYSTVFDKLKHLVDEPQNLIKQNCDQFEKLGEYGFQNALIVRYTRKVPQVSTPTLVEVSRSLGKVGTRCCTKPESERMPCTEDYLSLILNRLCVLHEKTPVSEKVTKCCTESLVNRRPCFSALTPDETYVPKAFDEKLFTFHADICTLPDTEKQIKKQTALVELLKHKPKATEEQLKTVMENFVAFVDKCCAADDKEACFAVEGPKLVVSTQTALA

[1] = small-molecule microarray binders of probe aXIP, primary screen, biochemical, NeuroSMM set, 635/667 nm fluorescence (AID 1119); conditions: higher = more signal, called active from +8 up or from −8 down;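 also: probe is the protein aXip251-270 applied at 1 µg/mL to compound-printed slides; binding of probe to printed compounds measured as 667 nm fluorescence plus signal to noise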
[2] = small-molecule binders of probe aNOTCH3, primary screen, biochemical, small-molecule microarray, 635/667 nm fluorescence (AID 1120); conditions: higher = more signal;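 also: probe is a biotin-tagged antibody raised against NOTCH3 rather than NOTCH3 protein; score merges spot fluorescence near 667 nm with spot signal to noise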
[3] = small-molecule binders of probe aNOTCH2, primary screen, biochemical, small-molecule microarray, 635/667 nm fluorescence (AID 1121); conditions: higher = more signal;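 also: score merges feature fluorescence read at 667 nm with its signal to noise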
[4] = biological target: Carbonic anhydrase 2 (Homo sapiens) (UniProt P00918); test: CAII small-molecule binders, profiling panel, biochemical, small-molecule microarray, Alexa647-labelled CAII (AID 1122); conditions: CAII-A647 binding fluorescence, higher = more signal
[5] = COS7 lysate on small-molecule microarray, probe aHis, 635 nm (AID 1123); conditions: COS7 cell lysate, fluorescence, higher = more signal;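 also: z-score combines 667nm fluorescence intensity with signal-to-noise per printed compound spot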
[6] = compound binding in COS7 lysate, probe aLAP1, primary screen, cell lysate, small-molecule microarray (AID 1124); conditions: probe aLAP1, fluorescence, higher = more signal;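 also: lysate comes from COS7 cells expressing LAP1 and is applied at 0.3 µg/mL; score merges spot fluorescence near 667 nm with signal-to-noise over triplicate slides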
Sam68 (KHDRBS1) = test: Sam68 small-molecule binders, primary screen, biochemical, small-molecule microarray, 635 nm fluorescence (AID 1125); conditions: small-molecule microarray binding, higher = more signal;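 also: score merges 667 nm channel intensity with signal to noise over triplicate slides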
[7] = system: Chordin-like protein 2 (CHRDL2); test: CHRDL2 small-molecule binders, primary screen, biochemical, small-molecule microarray, 635 nm fluorescence (AID 1126); conditions: small-molecule microarray binding, fluorescence 635 nm; higher = more signal;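 also: printed compound slides probed with Chrdl2 protein at 4 µg/mL for 1 h at 4 C; score merges 667 nm emission intensity with signal to noise over three replicate slides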
[8] = biological target: Concanavalin-A (Canavalia ensiformis) (UniProt P02866); test: ConA small-molecule binders, primary screen, artefact control for SMM control protein annotation, biochemical, small-molecule microarray, Alexa647 label, 635 nm (AID 1127); conditions: ConA-A647 binding fluorescence, higher = more signal;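 also: z combines 667 nm emission intensity with signal-to-noise across three replicate slides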
Sequence of Concanavalin-A (Canavalia ensiformis) (P02866 whole entry, looked up): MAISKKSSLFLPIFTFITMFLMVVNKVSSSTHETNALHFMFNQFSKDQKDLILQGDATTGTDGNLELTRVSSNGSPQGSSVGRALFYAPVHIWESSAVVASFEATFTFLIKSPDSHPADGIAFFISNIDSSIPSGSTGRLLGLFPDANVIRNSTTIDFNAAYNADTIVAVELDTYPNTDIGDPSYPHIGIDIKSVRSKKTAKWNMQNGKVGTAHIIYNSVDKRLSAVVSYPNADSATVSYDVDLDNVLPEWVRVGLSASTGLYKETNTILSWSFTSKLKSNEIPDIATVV

[9] = anti-His antibody binders, primary screen, artefact control for SMM control protein annotation, biochemical, small-molecule microarray, 635 nm fluorescence (AID 1128); conditions: anti-His Alexa647 antibody binding, higher = more signal;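 also: score merges feature fluorescence with signal-to-noise for each printed compound spot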
[10] = system: Human papillomavirus type 1a E7 protein (residues 1-88); test: HPV1a E7 small-molecule binders, primary screen, biochemical, small-molecule microarray, residues 1-88, 635 nm (AID 1129); conditions: small-molecule microarray binding, fluorescence 635 nm; higher = more signal
[11] = biological target: Focal adhesion kinase 1 (Homo sapiens) (UniProt Q05397); test: small-molecule microarray binders of FAK, primary screen, biochemical, 635/667 nm fluorescence, BSA, DTT (AID 1130); conditions: PTK2 binding, 635 nm fluorescence, higher = more signal;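 also: composite of spot emission at 667 nm and signal to noise over triplicate slides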
Sequence of Focal adhesion kinase 1 (Homo sapiens) (Q05397 whole entry, looked up): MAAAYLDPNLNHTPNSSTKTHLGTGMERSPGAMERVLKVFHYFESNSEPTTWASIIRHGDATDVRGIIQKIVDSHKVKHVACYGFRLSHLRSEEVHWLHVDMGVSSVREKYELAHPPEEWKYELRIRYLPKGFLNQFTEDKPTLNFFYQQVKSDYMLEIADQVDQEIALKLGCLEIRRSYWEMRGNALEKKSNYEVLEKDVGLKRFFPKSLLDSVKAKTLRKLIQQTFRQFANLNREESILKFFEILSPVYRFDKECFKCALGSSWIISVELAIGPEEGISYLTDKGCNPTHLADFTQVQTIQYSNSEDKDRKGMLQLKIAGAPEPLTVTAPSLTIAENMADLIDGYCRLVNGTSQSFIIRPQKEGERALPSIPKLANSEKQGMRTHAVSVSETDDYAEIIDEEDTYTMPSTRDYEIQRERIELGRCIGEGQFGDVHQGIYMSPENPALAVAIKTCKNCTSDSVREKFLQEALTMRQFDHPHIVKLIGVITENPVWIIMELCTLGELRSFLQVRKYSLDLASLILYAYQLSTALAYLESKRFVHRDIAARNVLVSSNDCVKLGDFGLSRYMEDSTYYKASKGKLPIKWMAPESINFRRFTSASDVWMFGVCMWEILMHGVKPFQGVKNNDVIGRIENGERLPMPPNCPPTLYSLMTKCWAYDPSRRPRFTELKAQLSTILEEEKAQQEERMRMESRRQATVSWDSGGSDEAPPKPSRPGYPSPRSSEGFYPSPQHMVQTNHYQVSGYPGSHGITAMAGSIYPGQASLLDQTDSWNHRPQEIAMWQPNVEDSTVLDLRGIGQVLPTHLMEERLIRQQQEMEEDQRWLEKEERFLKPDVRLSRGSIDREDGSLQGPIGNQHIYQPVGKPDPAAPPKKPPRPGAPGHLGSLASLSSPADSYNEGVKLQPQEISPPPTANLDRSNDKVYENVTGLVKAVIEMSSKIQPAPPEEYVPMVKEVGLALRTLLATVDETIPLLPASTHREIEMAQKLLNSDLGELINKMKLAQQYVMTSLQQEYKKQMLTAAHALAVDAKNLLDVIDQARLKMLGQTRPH

[12] = system: Fibrinogen (Alexa647-labelled); test: fibrinogen binders on compound microarrays, profiling panel, artefact control for SMM control-protein annotation, biochemical, small-molecule microarray, 635/667 nm fluorescence (AID 1131); conditions: fibrinogen-A647 binding fluorescence, higher = more signal;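 also: z-score merges 667 nm fluorescence with per-spot signal-to-noise over triplicate slides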
[13] = biological target: Follistatin (Homo sapiens) (UniProt P19883); test: follistatin binders on small-molecule microarrays, primary screen, biochemical, small-molecule microarray, 635/667 nm fluorescence (AID 1132); conditions: FST binding, 635 nm fluorescence, higher = more signal
Sequence of Follistatin (Homo sapiens) (P19883 whole entry, looked up): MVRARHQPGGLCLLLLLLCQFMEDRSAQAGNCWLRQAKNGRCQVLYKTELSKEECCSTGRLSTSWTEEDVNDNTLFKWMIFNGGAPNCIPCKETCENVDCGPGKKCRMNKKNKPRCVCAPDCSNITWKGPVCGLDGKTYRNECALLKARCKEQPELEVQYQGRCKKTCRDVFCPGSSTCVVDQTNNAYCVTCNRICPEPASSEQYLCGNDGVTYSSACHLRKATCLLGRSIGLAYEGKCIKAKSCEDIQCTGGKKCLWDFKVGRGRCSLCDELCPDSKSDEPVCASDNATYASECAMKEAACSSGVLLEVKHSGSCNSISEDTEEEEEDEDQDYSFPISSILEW

[14] = biological target: Fibroblast growth factor 2 (Homo sapiens) (UniProt P09038); test: FGF2 binders on small-molecule microarrays, primary screen, biochemical, small-molecule microarray, 635/667 nm fluorescence (AID 1133); conditions: small-molecule microarray binding, FGF2, fluorescence 635/667; higher = more signal
Sequence of Fibroblast growth factor 2 (Homo sapiens) (P09038 whole entry, looked up): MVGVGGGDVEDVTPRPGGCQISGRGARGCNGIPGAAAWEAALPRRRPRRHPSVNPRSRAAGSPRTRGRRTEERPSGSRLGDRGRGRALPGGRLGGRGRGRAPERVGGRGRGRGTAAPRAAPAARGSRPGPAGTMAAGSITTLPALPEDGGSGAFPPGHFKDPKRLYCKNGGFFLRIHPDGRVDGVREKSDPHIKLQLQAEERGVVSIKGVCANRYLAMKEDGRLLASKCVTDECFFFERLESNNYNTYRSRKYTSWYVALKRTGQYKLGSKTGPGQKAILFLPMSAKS

[15] = mitochondrial membrane potential change in A549 cells, profiling panel, cell-based, JC-1 fluorescence, basal, 24 h, 100 nL (AID 1138); conditions: higher = more signal;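 also: A549 lung adenocarcinoma cells under basal conditions with no added stimulus; test concentration not given here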
Lefty1 = Lefty1 binders on small-molecule microarrays, primary screen, biochemical, small-molecule microarray, 635/667 nm fluorescence (AID 1139); conditions: small-molecule microarray binding, fluorescence 635/667; higher = more signal
[16] = system: wheat germ agglutinin (Triticum aestivum), Alexa647-labelled; test: wheat germ agglutinin binders on compound microarrays, profiling panel, artefact control for SMM control-protein annotation, biochemical, small-molecule microarray, 635/667 nm fluorescence (AID 1140); conditions: WGA-A647 binding, 635 nm fluorescence, higher = more signal;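 also: score merges 667 nm feature emission with signal to noise over triplicate slides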
[17] = biological target: Luciferin 4-monooxygenase (Photinus pyralis) (UniProt P08659); test: firefly luciferase enzyme inhibitors, primary screen, biochemical, luminescence, purified enzyme, 2006 set (AID 1141); conditions: SteadyGlo luminescence, 30 min, higher = more signal, called active from +8 up or from −8 down;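 also: cell-free assay with purified firefly luciferase at 100 ng per well in PBS; test concentration not given here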
Sequence of Luciferin 4-monooxygenase (Photinus pyralis) (P08659 whole entry, looked up): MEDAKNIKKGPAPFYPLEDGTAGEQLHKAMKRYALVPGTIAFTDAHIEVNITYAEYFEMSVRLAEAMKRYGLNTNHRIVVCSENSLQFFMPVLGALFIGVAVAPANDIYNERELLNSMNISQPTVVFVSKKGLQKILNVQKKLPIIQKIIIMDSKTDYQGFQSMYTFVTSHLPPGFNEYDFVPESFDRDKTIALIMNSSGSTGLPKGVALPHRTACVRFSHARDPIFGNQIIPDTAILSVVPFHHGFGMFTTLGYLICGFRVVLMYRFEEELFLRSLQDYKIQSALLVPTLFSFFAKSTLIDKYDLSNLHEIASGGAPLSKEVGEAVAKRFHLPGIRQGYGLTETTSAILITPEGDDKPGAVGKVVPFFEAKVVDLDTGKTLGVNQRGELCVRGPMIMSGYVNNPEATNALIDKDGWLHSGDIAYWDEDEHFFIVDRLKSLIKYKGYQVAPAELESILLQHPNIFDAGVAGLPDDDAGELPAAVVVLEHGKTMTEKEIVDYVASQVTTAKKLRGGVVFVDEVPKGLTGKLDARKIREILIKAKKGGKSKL

| SMILES | composite z-score (Albumin (Bos taurus)) | composite Z-score [1] | composite z-score [2] | composite z-score [3] | composite z-score [4] | composite z-score [5] | composite z-score [6] | composite z-score (Sam68 (KHDRBS1)) | composite z-score [7] | composite z-score [8] | composite z-score [9] | composite z-score [10] | composite z-score [11] | composite z-score [12] | composite z-score [13] | composite z-score [14] | z-score [15] | composite z-score (Lefty1) | composite z-score [16] | z-score [17] |
| --- | --- | --- | --- | --- | --- | --- | --- | --- | --- | --- | --- | --- | --- | --- | --- | --- | --- | --- | --- | --- |
| C[C@@H](c1ccccc1)N1C(=O)[C@H]2[C@H]3[C@H](O)C=CC(=O)[C@@H]3CC[C@H]2C1=O | 0.0343 | -0.325 (inactive) | -0.0932 | -0.132 | 0.572 | -0.263 | 0.146 | 0.456 | 0.778 | 0.518 | 0.299 | 0.492 | -0.0464 | 0.392 | 0.503 | 0.104 | 0.107 | 0.752 | 0.204 | -0.62 (inactive) |
| CC(C)CN1CCc2nc(-c3ccccc3)c3c(c2CC1)CO[C@@H](C)C3 | -0.249 | -0.002 (inactive) | 0.154 | -0.16 | -0.143 | -0.258 | -0.673 | -0.168 | 0.74 | 0.0721 | 0.21 | 0.103 | 0.101 | 0.418 | 0.587 | 0.478 | 0.186 | 0.435 | 0.22 | -0.227 (inactive) |
| CC[C@@H](c1ccccc1)n1c(=O)n2n(c1=O)[C@H]1[C@H](O)[C@@H]3O[C@@H]3C(=NOCC=C(C)CCC=C(C)C)[C@H]1CC2 | -0.258 | -0.183 (inactive) | 0.192 | -0.084 | 0.406 | 0.689 | -0.194 | 1.29 | 0.552 | 0.548 | 0.592 | 1.1 | 0.301 | 0.417 | 0.708 | 0.55 | 0.0549 | 1.25 | 0.359 | -0.726 (inactive) |
| C=CCNC(=O)[C@H]1[C@@H]2C(=O)O[C@@H](c3ccccc3)[C@@H](c3ccccc3)N2[C@@H](c2ccc(O)cc2)[C@]12C(=O)N(C(=O)OCCOC)c1ccc(C#CC3=CCCCC3)cc12 | 0.633 | 0.62 (inactive) | 1.27 | 0.396 | 0.296 | 2.23 | 1.78 | 1.3 | 0.966 | 1.09 | 0.692 | 1.22 | 0.723 | 0.892 | 0.379 | 0.248 | -0.76 | 0.484 | 0.583 | -0.54 (inactive) |
| CO[C@H]1O[C@H](CO)[C@@H](OC(=O)Nc2ccc(C#N)cc2)[C@H](OC(=O)c2cc3ccccc3[nH]2)[C@H]1OC(=O)c1cc2ccccc2[nH]1 | 0.904 | 1.79 (inactive) | 0.078 | -0.0211 | 0.627 | 2.41 | 1.5 | 1.31 | 0.451 | 1.13 | 2.87 | 1.18 | 0.831 | 0.787 | 0.491 | 1.33 | 0.71 | 0.421 | 0.955 | -2.01 (inactive) |
| CC(C)=CCCC(C)=CCON=C1[C@H]2CCn3c(=O)n(C)c(=O)n3[C@H]2[C@H](O)[C@@H]2O[C@H]12 | -0.286 | -0.0793 (inactive) | 0.0297 | -0.14 | 0.295 | 0.482 | 0.644 | 1.27 | 0.916 | 0.941 | 0.957 | 0.968 | -0.236 | 0.674 | 0.865 | 0.896 | 0.637 | 1.37 | 0.115 | -0.284 (inactive) |
| CO[C@H]([C@@H](C)[C@H](OC)c1ccccc1)[C@H](C)[C@@H](OC)[C@H](C)C(C)=O | -0.529 | 0.837 (inactive) | -0.13 | -0.0551 | -0.505 | -0.74 | -0.32 | -1.24 | -0.326 | -2.34 | 1 | -0.744 | 0.27 | -0.464 | -0.304 | 0.0135 | 1.1 | 0.128 | -0.496 | -1.87 (inactive) |
| COC(=O)C1=C(C)[C@@H](O)[C@@H](C)[C@H](c2c(OC)c(OC)c(C)c(OC)c2OC)O1 | 0.529 | -0.461 (inactive) | -0.0615 | -0.14 | 0.298 | 0.206 | -0.064 | -0.441 | 0.336 | 0.484 | 0.174 | 0.113 | 0.132 | -1.27 | 0.194 | 0.236 | -0.485 | 0.475 | -0.611 | -0.0386 (inactive) |
| CCCC[C@@H]1C[C@H]1[C@@H](NS(=O)(=O)c1cccc2cccnc12)c1ccc(-c2ccccc2)cc1 | 0.41 | -0.325 (inactive) | 0.106 | -0.0817 | 0.529 | 0.92 | -0.222 | -0.0217 | -1 | 0.119 | 0.983 | 1.08 | 0.479 | -0.809 | 0.0634 | -1.06 | 0.164 | -0.805 | 0.366 | 0.633 (inactive) |
| C[C@H]1CC[C@@H](C(=O)O)N[C@@H]1c1ccc(C#CCN(C)C)cc1 | -0.0169 | 0.26 (inactive) | 0.0556 | -0.149 | 0.37 | -0.144 | -0.0228 | -0.331 | 0.591 | 0.574 | 0.601 | 0.34 | 0.0583 | 0.54 | 0.682 | 0.453 | 1.04 | 0.343 | 0.117 | -0.931 (inactive) |
| O=C1[C@H]2[C@H]3[C@H](O)[C@H](O)CC(=NO[C@@H]4O[C@H](CO)[C@@H](O)[C@H](O)[C@H]4O)[C@@H]3CC[C@H]2C(=O)N1c1ccc(F)cc1F | 0.241 | -0.836 (inactive) | -0.0612 | -0.104 | -0.0947 | -0.0596 | 0 | 0.465 | 0.426 | 0.262 | 0.537 | 0.534 | -0.33 | 0.273 | 0.438 | 0.209 | 0.242 | 0.386 | 0.0553 | 0.523 (inactive) |
